Measured values published in PubChem BioAssay (NCI).
This is part of a sample that, as a whole, favours compounds with a hit. Of some 83,000 tested, about 20% had one in any assay.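 Assay: single dose, 48 h. Readout: percent growth (0 = no net growth; negative = cell death). Active: <10.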 Values without a mark were called inactive. Activity calls are given as the source filed them.

What was measured:
Experiment in all cases: NCI-60 one-dose screen, 48 h (100 = growth as untreated, 0 = no growth, -100 = all killed)
Settings in all cases: 10 µM unless noted
T-47D breast = test system: T-47D breast
BT-549 breast = test system: BT-549 breast
MDA-MB-435 melanoma = test system: MDA-MB-435 melanoma
SW-620 colon = test system: SW-620 colon
HCT-116 colon = test system: HCT-116 colon
HCC-2998 colon = test system: HCC-2998 colon
KM12 colon = test system: KM12 colon
MDA-MB-468 breast = test system: MDA-MB-468 breast

SMILES | growth (T-47D breast) | growth (BT-549 breast) | growth (MDA-MB-435 melanoma) | growth (SW-620 colon) | growth (HCT-116 colon) | growth (HCC-2998 colon) | growth (KM12 colon) | growth (MDA-MB-468 breast)
Nc1nnc(-c2c[nH]c3ccc(Br)cc23)c(-c2c[nH]c3ncc(Br)cc23)n1 | 16.7% | 35.4% | 30.3% | 50.2% | 17.1% | 48.5% | 32.6% | 26.1%
COc1c(F)ccc(C(=O)Nc2ccc3nc(NC(=O)C4CCCN(S(=O)(=O)c5ccc(Cl)cc5)C4)sc3c2)c1F (stereo not given) | 52.6% | 62.4% | 101% | 97.2% | 65.3% | 103% | 78.7% | 80.2%
CCCSc1nc(Nc2ccc(S(N)(=O)=O)cc2)c(C#N)c(-c2cc(OC)c(OC)c(OC)c2)n1 | -11.4% (active) | 16.5% | 23% | 30% | 11.4% | 43.6% | 12.7% | –
Cc1sc(C(NC(=O)OCCn2c([N+](=O)[O-])cnc2C)C(F)(F)Cl)nc1-c1ccc(OC(F)(F)F)cc1 (stereo not given) | -66.1% (active) | -92.2% (active) | -43.7% (active) | -67.1% (active) | -80.3% (active) | -96.6% (active) | -61.9% (active) | -93.4% (active)
COc1cc(C2CC(c3cc(OC)c(OC)c(OC)c3)=NN2C(C)=O)ccc1OCc1ccc(F)cc1 (stereo not given) | 24.8% | 44.9% | 62.5% | 58.5% | 31.5% | 86% | 57.1% | 47.1%
CC(=O)c1cc(C(=O)c2ccccc2)n2c1ccc1ccccc12 | 83.5% | 73% | 108% | 99.3% | 82.4% | 121% | 83.1% | 93.9%
CC12CC[C@@H]3[C@]4(C)COC(c5cn[nH]c5-c5cccc(Cl)c5)O[C@@H]4CC[C@@]3(C)[C@@H]1CC(C1=CCOC1=O)O2 (stereo not given in full) | 17.7% | 0.371% (active) | 44.1% | 50.6% | 19.1% | 40.7% | 17.9% | 7.22% (active)
COc1ccc(-c2nc3cc(C)ccc3n2CC(=O)N=Nc2c(O)[nH]c3ccc(Cl)cc23)cc1 | 2.44% (active) | -43.7% (active) | -7.28% (active) | 12.4% | -65.4% (active) | -1.72% (active) | 9.61% (active) | -42.6% (active)
COc1c(F)ccc(C(=O)Nc2ccc3nc(NC(=O)C4CCCN(S(=O)(=O)c5cccc(C(F)(F)F)c5)C4)sc3c2)c1F (stereo not given) | 48.4% | 54.3% | 87.1% | 99.9% | 60.7% | 107% | 80% | 101%
O=C(Cn1c(/C=C/c2ccccc2)nc2ccccc2c1=O)Nc1ccc(Cl)cc1 | -11.5% (active) | 89% | 85.2% | 72.1% | 30.4% | 99.2% | 84.3% | 57.3%
COc1ccc(-c2ccnc(SCc3cc4cc(OC)ccc4[nH]c3=O)n2)cc1 | 2.83% (active) | -3.12% (active) | 1.18% (active) | 22.2% | 11% | 35% | 24.2% | -26.3% (active)
CC(=O)Nc1ccc(-n2cnc3cc(-c4ccc(O)cc4)ccc32)cc1C(F)(F)F | 20.5% | 32.5% | 3.5% (active) | 22.3% | 31% | 33.9% | 3.46% (active) | 8.18% (active)
CC1(C)CC[C@]2(C(=O)O)CC[C@]3(C)C(=CCC4[C@@]5(C)C[C@@H](O)[C@@H]6OC(c7ccccc7Br)OC[C@@]6(C)C5CC[C@]43C)C2C1 (stereo not given in full) | 20.4% | 13.5% | 28% | 19.5% | 6.88% (active) | 18.8% | 16.9% | 18.4%
COc1cc2nc(SCc3ccccc3)n(-c3ccc(Cl)cc3)c(=O)c2cc1OC | 45% | 0.336% (active) | 30.3% | 9.44% (active) | -41% (active) | 20.3% | 40.5% | -10.9% (active)
N/C(=N\N=C\c1ccc([N+](=O)[O-])cc1)c1c(N)nc(=S)[nH]c1-c1ccc(Cl)cc1Cl | 95.3% | 75.6% | 108% | 108% | 85.2% | 106% | 108% | 90.8%
COc1ccc(-c2nc3cc(C)ccc3n2CC(=O)N=Nc2c(O)[nH]c3ccc(Br)cc23)cc1 | -2.62% (active) | -41.5% (active) | 2.16% (active) | 9.98% (active) | -69.6% (active) | 22.7% | 11.5% | -46.6% (active)

SMILES | growth (T-47D breast) | growth (BT-549 breast) | growth (MDA-MB-435 melanoma) | growth (SW-620 colon) | growth (HCT-116 colon) | growth (HCC-2998 colon) | growth (KM12 colon) | growth (MDA-MB-468 breast)
COc1ccc(-c2ccnc(SCc3cc4ccccc4[nH]c3=O)n2)cc1OC | -5.29% (active) | -58.3% (active) | 14.8% | 48.8% | 2.06% (active) | 5.44% (active) | 33.7% | -8.96% (active)
CCCCSc1nc(Nc2ccc(S(N)(=O)=O)cc2)c(C#N)c(-c2cc(OC)c(OC)c(OC)c2)n1 | 15.2% | 44.3% | 33% | 48.6% | 21.8% | 65% | 26.6% | 61.2%
O=C(N1c2ccccc2Sc2ccccc21)n1ccc2cccnc21 | 27.7% | 60.2% | 19.7% | 58.4% | 34.9% | 85.1% | 49.2% | 51.8%
Cn1cc(-c2cc(N)n3nc(-c4cn(C)c5ncc(Br)cc45)cc3n2)c2cc(Br)cnc21 | -4.13% (active) | 34.8% | -37.8% (active) | -68.6% (active) | -76.3% (active) | -38.3% (active) | -3.78% (active) | -84.2% (active)
Cn1cc(-c2nnc(N)nc2-c2c[nH]c3ccc(F)cc23)c2cccnc21 | 40.7% | 34% | -21.8% (active) | 19.3% | 15.1% | 65.8% | 22.3% | 39.1%
CC12CC[C@@H]3[C@]4(C)COC(c5cn[nH]c5-c5ccc(Cl)cc5)O[C@@H]4CC[C@@]3(C)[C@@H]1CC(C1=CCOC1=O)O2 (stereo not given in full) | 6.42% (active) | 5.38% (active) | 47.7% | 49.4% | 25.1% | 58% | 31.9% | 0.753% (active)
CC(=O)c1cccc(NC(=O)CCC(=O)NS(=O)(=O)c2ccc(C)cc2)c1 | 106% | 107% | 112% | 111% | 101% | 117% | 104% | 122%
CN(C)c1nc(NCCNS(=O)(=O)c2ccc(C3=Nc4c(N)nc(N)nc4NC(c4ccccc4)C3)cc2)nc(Nc2ccc(F)cc2)n1 (stereo not given) | 39.8% | 29.1% | 41.6% | 49.9% | 32.7% | 31.9% | 33.8% | -35.8% (active)
COc1ccc2c(c1)c(-c1cc3nc(-c4cn(C)c5ncccc45)cc(N)n3n1)cn2C | -48.5% (active) | -84.7% (active) | -62.4% (active) | -70.4% (active) | -89% (active) | -100% (active) | -69.3% (active) | -89.6% (active)
O=C(Cn1c(/C=C/c2ccccc2)nc2ccccc2c1=O)Nc1ccccc1 | -11.3% (active) | 91.3% | 105% | 75.9% | 44.6% | 95.2% | 101% | 61.8%
COc1ccc(-c2ccnc(SCc3cc4ccccc4[nH]c3=O)n2)cc1 | 70.2% | 29.7% | 1.7% (active) | 35.1% | 31% | 59.6% | 57.3% | 6.26% (active)
COc1ccc(/C=C/c2nc3ccccc3c(=O)n2CC(=O)Nc2ccc(OC)cc2)cc1 | 66.4% | 72.5% | 96.4% | 84.4% | 32.1% | 95.6% | 79.6% | 91.1%
Cn1cc(-c2cc3nc(-c4cn(C)c5ncc(Br)cc45)cc(N)n3n2)c2ccccc21 | -40.9% (active) | -73% (active) | -70.8% (active) | -48% (active) | -100% (active) | -89% (active) | -55.5% (active) | -78.9% (active)
Cn1cc(-c2cc(N)n3nc(-c4c[nH]c5ccccc45)cc3n2)c2cc(Br)cnc21 | -56% (active) | -87.8% (active) | -79.3% (active) | -69.1% (active) | -90.7% (active) | -94.3% (active) | -60.9% (active) | -88.5% (active)
Cn1cc(-c2cc3nc(-c4cn(C)c5ncc(Br)cc45)cc(N)n3n2)c2cc(Cl)ccc21 | -62% (active) | -78.8% (active) | -88.4% (active) | -81.5% (active) | -89.3% (active) | -99.1% (active) | -58.5% (active) | -88.5% (active)
CC12CC[C@@H]3[C@]4(C)COC(c5cn[nH]c5-c5ccc(Br)cc5)O[C@@H]4CC[C@@]3(C)[C@@H]1CC(C1=CCOC1=O)O2 (stereo not given in full) | 16.3% | 21.7% | 51.8% | 62.1% | 23.4% | 55.8% | 39% | 9.94% (active)
